Reference: article PMC4336329 (PLoS ONE, 2015)
About 14,000 (4.5%) of roughly 310,000 compounds showed an effect of 50% or more. The effect is printed as a negative number. The list comes from a sample in which strong results are over-represented; it also holds similar structures and randomly drawn compounds.

Biological target: human ether-à-go-go-related gene (hERG) potassium channel (human, UniProt Q12809)
Assay: primary screen, population patch clamp on CHO cells stably expressing hERG; higher = less effect of the substance
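Further: peak tail current of the secondary pulse compared with the same well before compound.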

human ether-à-go-go-related gene (hERG) potassium channel, sequence (Q12809 whole entry, looked up): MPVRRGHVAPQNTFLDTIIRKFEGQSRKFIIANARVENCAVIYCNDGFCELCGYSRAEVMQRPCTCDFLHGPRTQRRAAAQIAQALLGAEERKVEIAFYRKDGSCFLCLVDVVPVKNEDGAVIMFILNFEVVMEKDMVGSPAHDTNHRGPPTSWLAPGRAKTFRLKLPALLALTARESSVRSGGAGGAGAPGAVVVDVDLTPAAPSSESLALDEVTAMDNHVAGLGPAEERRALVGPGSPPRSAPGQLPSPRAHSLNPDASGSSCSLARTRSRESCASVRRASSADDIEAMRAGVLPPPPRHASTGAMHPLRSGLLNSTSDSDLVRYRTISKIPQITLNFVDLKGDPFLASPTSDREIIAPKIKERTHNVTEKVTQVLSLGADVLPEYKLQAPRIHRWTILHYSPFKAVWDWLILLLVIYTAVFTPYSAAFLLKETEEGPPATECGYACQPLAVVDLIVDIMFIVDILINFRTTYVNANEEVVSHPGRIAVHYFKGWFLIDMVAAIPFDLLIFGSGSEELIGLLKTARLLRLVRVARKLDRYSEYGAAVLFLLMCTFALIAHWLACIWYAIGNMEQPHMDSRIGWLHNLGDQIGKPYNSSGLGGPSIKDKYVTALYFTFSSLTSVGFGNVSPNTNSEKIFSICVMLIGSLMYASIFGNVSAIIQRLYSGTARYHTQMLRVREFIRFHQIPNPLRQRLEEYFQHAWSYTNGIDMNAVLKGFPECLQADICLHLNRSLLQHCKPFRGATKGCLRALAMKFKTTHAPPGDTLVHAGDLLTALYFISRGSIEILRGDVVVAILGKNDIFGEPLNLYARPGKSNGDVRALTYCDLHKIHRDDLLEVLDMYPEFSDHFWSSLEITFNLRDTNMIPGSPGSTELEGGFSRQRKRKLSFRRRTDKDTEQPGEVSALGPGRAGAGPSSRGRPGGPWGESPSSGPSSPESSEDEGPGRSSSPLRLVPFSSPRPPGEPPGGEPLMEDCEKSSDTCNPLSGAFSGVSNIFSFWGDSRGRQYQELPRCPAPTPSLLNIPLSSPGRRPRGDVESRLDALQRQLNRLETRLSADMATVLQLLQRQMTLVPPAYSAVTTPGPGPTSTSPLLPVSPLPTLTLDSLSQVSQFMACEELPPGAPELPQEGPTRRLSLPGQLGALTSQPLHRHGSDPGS

| Compound | hERG current change (%, negative = inhibition) at 10uM |
| --- | --- |
| CCCCC1(C(=O)OCC)NC(c2ccc(O)cc2)C2C(=O)N(c3ccccc3)C(=O)C21 (centres unmarked) | -3.73% |
| Cn1nccc1C(=O)Nc1ccc(OC(=O)c2ccnn2C)cc1 | -6.68% |
| COCCNC(=O)C(c1ccc(F)cc1)N(C(=O)CCC(=O)Nc1nccs1)c1ccc(C)cc1 (centres unmarked) | -14.1% |
| COC(=O)c1ccc(OCC(O)CN(CC(C)C)CC(C)C)cc1 (centres unmarked) | -4.37% |
| COC(=O)c1c(NC(=O)CSc2nnnn2-c2ccccc2)sc2c1CCC(C(C)(C)C)C2 (centres unmarked) | -1.38% |
| Cc1cc(CNC(=O)CC2C(=O)NCCN2Cc2ccccc2C(F)(F)F)nn1C (centres unmarked) | 9.04% |
| O=c1[nH]c(CN2CCN(S(=O)(=O)/C=C/c3ccccc3)CC2)nc2cc(Cl)ccc12 | -65.8% |
| Cc1cccn2c(=O)c3cc(C(=O)NC4CCCC4)c(=N)n(CC4CCCO4)c3nc12 (centres unmarked) | -74.4% |
| CCn1c(=O)c2sccc2n(Cc2ccc(C)cc2)c1=O | 26% |
| CCN(C(=O)c1cc2c(=O)[nH]c3ccc(C)cc3c2s1)c1cccc(C)c1 | -0.235% |
| CN(CC(=O)Nc1ccc(F)cc1)C(=O)COC(=O)C1=COCCO1 | -20% |
| CCNC(=S)N/N=C/c1cccs1 | 6.26% |
| CCn1c(SCC(=O)Nc2ccc(C(C)=O)cc2)nc2c([nH]c3ccccc32)c1=O | 5.85% |
| O=C(CN1CCN(c2ccc(Cl)cc2)CC1)Nc1ccc(F)cc1 | -60.9% |
| CC1CCc2cc(F)cc3c(O)c(C(=O)NCC4CCCO4)c(=O)n1c23 (centres unmarked) | -13.4% |
| C=C(C)c1cccc(C(C)(C)NC(=O)N2CCN(c3ncccn3)CC2)c1 | 0.0429% |
| Cc1ncc(C(=O)O)c(C(=O)O)c1N | 13.4% |
| Cc1c(Cl)cnc(NC(=O)COC(=O)c2ccc3ncsc3c2)c1Cl | -2.49% |
| COc1ccc(N2C(=O)CC(N3CCN(c4nc5ccccc5s4)CC3)C2=O)cc1 (centres unmarked) | -30.9% |
| COC(=O)[C@@]1(Cc2ccc(F)cc2)[C@H]2c3cc(C(=O)N(C)C)n(CCc4ccc(OC)c(Br)c4)c3C[C@H]2CN1C(=O)c1ccccc1 | -2.99% |
| [N-]=[N+]=NC[C@H](Cc1ccccc1)N1CCN(Cc2ccccc2)CCC1=O | 3.9% |

| Compound | hERG current change (%, negative = inhibition) at 10uM |
| --- | --- |
| CCOC(=O)CSc1nnc(CNc2ccc(Cl)cc2)n1-c1ccccc1 | 11.2% |
| Cc1ccc(N(CC2CO2)S(=O)(=O)c2ccc(C)cc2)cc1 (centres unmarked) | -5.18% |
| OCCC#Cc1ccc(CN2CCN(C3CCCCC3)C(CCO)C2)cc1 (centres unmarked) | -0.113% |
| c1cc(CNCCc2ccc3c(c2)OCO3)ccn1 | 18.3% |
| Cc1cccc(OCC(=O)N/N=C/c2cc([N+](=O)[O-])ccc2N2CCOCC2)c1 | -9.73% |
| O=C(Nc1nccs1)C1CCN(S(=O)(=O)c2cccs2)CC1 | -24.1% |
| Cc1[nH]c(=O)[nH]c1C(=O)CCCCC(=O)O | -57.7% |
| CC1(C)SC(=S)N(/N=C/c2ccc(O)cc2)C1N(O)C(=O)Nc1ccc([N+](=O)[O-])cc1 (centres unmarked) | -10.2% |
| O=c1c2ccccc2oc2nc(-c3ccco3)n(Cc3ccccc3)c(=O)c12 | -9.22% |
| CCOC(=O)N1CCC(N2Cc3cccc(C(=O)NCc4ccc(OC)cc4)c3C2=O)CC1 | -40% |
| CCOc1ccc(NC(=O)CCN2CCN(c3ccccc3OC)CC2)cc1 | -33.8% |
| OCCC1CN(Cc2cccn2-c2cccnc2)CCN1CCc1ccccc1 (centres unmarked) | -65.2% |
| O=C(N/N=C/c1cn(-c2cccs2)nc1-c1ccccc1)c1ccc(O)cc1 | 13.8% |
| COc1cccc(NC(=O)CSc2nc3ccccc3c(=O)n2CCCC(=O)NCC2CCCO2)c1 (centres unmarked) | -70.3% |
| Cc1ccc(C(=O)Oc2coc(CSc3nnc(NC(=O)C4CC4)s3)cc2=O)cc1 | 16.6% |
| O=C(COc1ccc(Br)cc1)N1CCN(C2CCCC2)CC1 | -63.6% |
| N/C(=N\OC(=O)COc1ccc2ccccc2c1Br)c1cccnc1 | 12.9% |
| CCCOc1ccc(C(=O)N2CCN(c3ccc(NC(=O)CC)cc3Cl)CC2)cc1 | -77% |
| O=C(CCN1C(=O)/C(=C/c2ccccc2F)SC1=S)NC1C=CS(=O)(=O)C1 (centres unmarked) | 15.3% |
| Clc1ccc(C(c2nnnn2C2CCCC2)N2CCSCC2)cc1 (centres unmarked) | -24.4% |
| Cc1cc(NC(=O)c2cc(CC(C)C)on2)n(-c2ccccc2)n1 | 9.57% |

| Compound | hERG current change (%, negative = inhibition) at 10uM |
| --- | --- |
| CCOC(=O)c1ccc(S(=O)(=O)N2CCN(CCC#N)CC2)cc1 | -14.7% |
| Cc1ccccc1/C=C1\Sc2ccc(C(=O)N3CCN(c4ccccn4)CC3)cc2N(C)C1=O | -26.1% |
| CN(C)CCNc1ncnc2oc(-c3ccccc3)c(-c3ccccc3)c12 | -60.7% |
| Cc1nc(SCn2nnc3ccccc3c2=O)nc(C)c1C | -12.3% |
| O=C(NCCCl)C1Cc2c(ccc3ccccc23)O1 (centres unmarked) | 7.97% |
| COc1ccccc1C(=O)Nc1ccnn1C1CCN(Cc2ncc[nH]2)CC1 | -16.3% |
| CC1CCN(C2=NC(=O)/C(=C/c3ccc(O)cc3)S2)CC1 | -24.7% |
| Brc1ccc(-[n+]2c(-c3ccccc3)cc(-c3ccccc3)cc2-c2ccccc2)cc1.[O-][Cl+3]([O-])([O-])[O-] | -73.8% |
| COc1ccc(N2CCN(C(=O)CCS(=O)(=O)c3ccc(OC)cc3)CC2)cc1 | -19.3% |
| O=C(CCCC(=O)N(c1ccc2c(c1)OCCO2)C(C(=O)NC1CCCCC1)c1ccc(F)cc1)Nc1ccccn1 (centres unmarked) | 10% |
| O=C(c1cc(COc2ccc(F)cc2Cl)on1)N1CCCC(c2ccccc2)C1 (centres unmarked) | -5.56% |
| Cc1ccc(C)c(NC2=NCCCS2)c1 | 1.48% |
| CCn1c(COc2ccc(=O)n(-c3ccccc3)n2)n[nH]c1=S | 23.3% |
| Cc1cc(C)c(C(=O)N(C)CC2CCCN(CCc3ccccc3F)C2)o1 (centres unmarked) | -70.4% |
| CCCCC(=O)Nc1ccc(NC(=S)NC(=O)CC)cc1OC | -0.84% |
| CC(C)Oc1ccc(C(CC(=O)N(C)CCC#N)c2ccc(F)cc2)cc1 (centres unmarked) | -59.2% |
| CC(=O)Nc1ccc(NC(=O)CSc2nnc(-c3cccnc3)o2)cc1 | 7.42% |
| COc1cc2cc(CN(CCN3CCCC3)C(=O)Nc3ccccc3Cl)c(=O)[nH]c2cc1OC | -6.16% |
| CSc1nnc(CNS(=O)(=O)c2ccc(F)cc2)n1C | 19.7% |
| CCN(CCn1cccn1)C(=O)c1cc(COc2ccc(F)c(F)c2)on1 | -96% |
| O=C(c1c(F)cccc1F)N1CCN(CCOc2ccccc2)CC1 | -8.2% |

| Compound | hERG current change (%, negative = inhibition) at 10uM |
| --- | --- |
| CCOC(=O)Cc1csc(NC(=O)NC2(C(F)(F)F)Oc3ccc(Cl)cc3O2)n1 (centres unmarked) | 15.8% |
| CCc1ccc(CNC(=O)CCC(=O)N2Cc3cccc(OC)c3Oc3ncccc32)cc1 | -75% |
| CCC(CC)C(=O)N1CC(=O)Nc2ccc(F)cc2C1c1ccccc1 (centres unmarked) | -11.4% |
| COc1ccc(Br)cc1C1Nc2cccc3cccc(c23)N1 | 20.2% |
| O=C(Nc1cccc(C(F)(F)F)c1)c1cccnc1 | -21.3% |
| O=C(Nc1cccc(Cl)c1Cl)c1snnc1-c1ccccc1 | 7.74% |
| CC(=O)NC1CC2CCCC(C1)N2S(=O)(=O)c1ccccc1 (centres unmarked) | 16.3% |
| CC(OC(=O)CCN1C(=O)c2cccc([N+](=O)[O-])c2C1=O)C(=O)Nc1cc(Cl)cc(Cl)c1 (centres unmarked) | -68.6% |
| COc1ccc(OC)c(NC(=O)c2cc(S(=O)(=O)N(C)C)ccc2N2CCCC2)c1 | -68.1% |
| CCOC(=O)Cc1csc(NC(=O)CN(C)S(=O)(=O)c2ccc3c(c2)CCC(=O)N3)n1 | -15.9% |
| COc1ccc(/C=N\N=C(N)N)cc1.O=[N+]([O-])O | -1.01% |
| CCOc1ccc(Nc2cc(C)nc3c(C)cccc23)cc1 | -45.6% |
| Oc1cccc(CCC2CCCCN2Cc2cn[nH]c2-c2ccc3c(c2)OCO3)c1 (centres unmarked) | -66.2% |
| Cc1cccc(NC(=O)c2nc[nH]c2C(=O)N2CCc3ccccc3C2)c1 | 5.13% |
| COC(=O)c1ccc(COc2cccc3c2OC(C)(C)C3)cc1 | 28.7% |
| CC1=CC(C)(C)N(C(=O)CCl)c2ccccc21 | -39.7% |
| COc1ccc(/C=C/C(=O)NCc2cn(C)nc2C)cc1COc1ccc(Br)cc1 | 7.33% |
| O=C(NCc1ccccc1OC(F)(F)F)C1CCC(=O)N(Cc2cccc(F)c2)C1 (centres unmarked) | -12.4% |
| CCOC(=O)c1cc(S(=O)(=O)NCCc2ccccc2)cn1C | 2.98% |
| Nc1c(C(=O)c2ccccc2)sc2nsc(SCCN3CCCC3)c12 | -38.2% |
